The campaign covered roughly 1,300 compounds. About 10 (0.8%) were called active. This excerpt belongs to a sample that is enriched for actives. A number with no mark means an inactive call. The rule behind the calls is not given here.
Target: Chaperone protein DnaK (Escherichia coli (strain K12)) (UniProt P0A6Y8)
Assay: blockers of bacterial DnaK function – luminescence, E. coli K12, primary screen (AID 547);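 note: tested at 10 µM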
Settings: DnaK chaperone assay, luminescence read-out; stronger effect = lower value

Compound	luminescence
O=C(Nc1ccccc1)c1cc([N+](=O)[O-])ccc1Cl	2.6e+06 cps
Cn1cnc2c(NC3CCCC3)ncnc21	2.5e+06 cps
CNC[C@H](O)c1cccc(O)c1	2.3e+06 cps
COc1cc([C@@H]2c3cc4c(cc3[C@H](O)C3COC(=O)[C@@H]32)OCO4)cc(OC)c1OC (stereo not given in full)	2.6e+06 cps
CCCCOc1cc(CC2CNC(=O)N2)ccc1OC (stereo not given)	2.5e+06 cps
[N-]=[N+]=Nc1ccc(C(=O)CSC[C@H](NC(=O)CC[C@H](N)C(=O)O)C(=O)NCC(=O)O)cc1	1.6e+06 cps (active)
Brc1ccc([C@H]2CN3CCSC3=N2)cc1	2.2e+06 cps
O=S(=O)(NCCNC/C=C/c1ccc(Br)cc1)c1cccc2cnccc12	2.4e+06 cps
Cc1nc2ccccn2c(=O)c1CCN1CCC(C(=O)c2ccc(F)cc2)CC1	2.5e+06 cps
O=C(O)c1ccccc1Nc1ccccc1	2.2e+06 cps
CC(C)NC[C@@H](O)c1ccc(O)c(O)c1	2.5e+06 cps
C=C[C@H]1CN2CCC1C[C@H]2[C@H](O)c1ccnc2ccc(OC)cc12 (stereo not given in full)	2.4e+06 cps
NC(N)=NCCSSCCN=C(N)N	3e+06 cps
O=C(O)C1=CC(=C(c2ccc(O)c(C(=O)O)c2)c2ccc(O)c(C(=O)O)c2)C=CC1=O	1.2e+06 cps (active)
C[N+](C)(C)CCOC(N)=O	2.6e+06 cps
CCC(NC(C)C)C(O)c1ccc(O)c(O)c1 (stereo not given)	2.2e+06 cps
O=C(CCc1ccc(O)cc1)c1c(O)cc(O)cc1O	2.4e+06 cps
NC12CC3CC(CC(C3)C1)C2	2.3e+06 cps
C[C@]12CC[C@@H]3c4ccc(O)cc4CC[C@H]3[C@@H]1CC[C@@H]2O	2.9e+06 cps
CC1(C)CCC=[N+]1[O-]	2.6e+06 cps
O=C1NC(c2cccc([N+](=O)[O-])c2)=CCN1c1ccccc1O	3e+06 cps
OCc1ccc(-c2nn(Cc3ccccc3)c3ccccc23)o1	2.1e+06 cps

Compound	luminescence
C[C@@H]1C(=O)NC2=Nc3cccc(Cl)c3CN21	2.4e+06 cps
COc1[nH]c2ccc(F)cc2c1C(=O)OCC1CCN(CCNS(C)(=O)=O)CC1	3e+06 cps
CCCCS(=N)(=O)CCC(N)C(=O)O (stereo not given)	1.9e+06 cps
Nn1nnc2ccccc21	2.9e+06 cps
Cc1cn([C@H]2C[C@@H](N=[N+]=[N-])[C@@H](CO)O2)c(=O)[nH]c1=O	2.8e+06 cps
Cc1ccc(C(=O)O[C@H](C(=O)O)[C@H](OC(=O)c2ccc(C)cc2)C(=O)O)cc1 (tested in a mixture with another compound)	2.5e+06 cps
Cn1c(=O)[nH]c2ncn(C)c2c1=O	2.8e+06 cps
O=C(O)/C(=C/c1c(C(=O)O)[nH]c2cc(Cl)cc(Cl)c12)c1ccccc1	2.5e+06 cps
NCC(O)C1CCCCCCC1 (stereo not given)	2.9e+06 cps
CCCCC1C(=O)N(c2ccccc2)N(c2ccccc2)C1=O	2.6e+06 cps
NCC(O)c1ccc(O)c(O)c1 (stereo not given)	2.7e+06 cps
CCCCCCCCCCCCCCCCOCC(COCC(F)(F)F)OP(=O)(O)OCO (stereo not given)	2.4e+06 cps
Cc1c(C)c2c(c(C)c1O)CCC(C)(CN1CCN(c3cc(N4CCCC4)nc(N4CCCC4)n3)CC1)O2 (stereo not given)	2.6e+06 cps
CCCCCCCCCCCCCCCCCCOC[C@H](COP(=O)([O-])OCC[N+](C)(C)C)OC	2.6e+06 cps
O=c1n(CCCN2CCN(c3cccc(Cl)c3)CC2)nc2ccccn12	2.5e+06 cps
NC(C(=O)N[C@@H]1C(=O)N2C(C(=O)O)=C(Cl)CS[C@H]12)c1ccccc1 (stereo not given in full)	2.8e+06 cps
O=C(O)CC1CCCc2ccccc2C1O (stereo not given)	2.7e+06 cps
C=C[C@H]1CN2CCC1C[C@@H]2[C@@H](O)c1ccnc2ccc(OC)cc12 (stereo not given in full)	2.3e+06 cps
O=C(O)c1cc2cc(Cc3cccnc3)ccc2o1	3.2e+06 cps
CCCC1O[C@@H]2C[C@H]3[C@@H]4CCC5=CC(=O)C=C[C@]5(C)[C@H]4[C@@H](O)C[C@]3(C)[C@]2(C(=O)CO)O1 (stereo not given in full)	2.4e+06 cps
O=C(O)C1=CCCNC1	2.8e+06 cps
C=CCc1ccccc1OCC(O)CNC(C)C (stereo not given)	2.8e+06 cps

Compound	luminescence
C[C@H](Cc1ccc(O)c(O)c1)[C@@H](C)Cc1ccc(O)c(O)c1	2e+06 cps
N[C@@H](Cc1cnc[nH]1)C(=O)O	2.9e+06 cps
C#C[C@]1(O)CC[C@H]2[C@@H]3CCC4=Cc5oncc5CC4(C)[C@H]3CCC21C (stereo not given in full)	3e+06 cps
CN1Cc2c(N)cccc2C(c2ccccc2)C1 (stereo not given)	2.2e+06 cps
CN1CCc2cc(NC(=O)Nc3cccnc3)ccc21	2.6e+06 cps
Cc1ccc(N(CC2=NCCN2)c2cccc(O)c2)cc1	2.5e+06 cps
Nc1ccc(N2C(=O)c3ccccc3C2=O)c(Cl)c1	2.7e+06 cps
CC(=O)N[C@H](C(=O)O)C(C)(C)SN=O	2.5e+06 cps
CN1[C@@H](CC(=O)c2ccccc2)CCC[C@H]1C[C@H](O)c1ccccc1	2.6e+06 cps
O=C(O)C1CN(CCCP(=O)(O)O)CCN1 (stereo not given)	2.6e+06 cps
CCCCCCCC/C=C\CCCCCCCC(=O)NCCc1ccc(O)c(O)c1	1.5e+06 cps (active)
OC[C@H]1O[C@@H](n2cnc3c(NCCc4ccccc4)ncnc32)C(O)[C@H]1O (stereo not given in full)	2.2e+06 cps
O=C(O)c1cc(=O)c2ccc(Cl)cc2[nH]1	2.8e+06 cps
NC(=O)N1c2ccccc2C=Cc2ccccc21	2.7e+06 cps
NCCCCCC(=O)O	2.3e+06 cps
N[C@@H](CC(=O)O)C(=O)O	2.4e+06 cps
Cc1cc(N)c2ccccc2[n+]1CCCCCCCCCCCCCC[n+]1c(C)cc(N)c2ccccc21	3e+06 cps
CCCCOC(=O)NS(=O)(=O)c1sc(CC(C)C)cc1-c1ccc(Cn2c(CC)nc3c(C)cc(C)nc32)cc1	2.5e+06 cps
COc1ccccc1N1CCN(CCCCNS(=O)(=O)c2cccc3c(N(C)C)cccc23)CC1	2.1e+06 cps
CNC(=O)[C@H]1O[C@@H](n2cnc3c(NCc4ccc(N)cc4)ncnc32)C(O)[C@H]1O (stereo not given in full)	2.7e+06 cps
NCCS	2.4e+06 cps
CCn1c(=O)[nH]c2cc(Cl)c(Cl)cc21	3.1e+06 cps

Compound	luminescence
CCOC(=O)C1=C[C@]2(CC)CCCN3CCc4c(n1c1ccccc41)[C@@H]32	2.3e+06 cps
CCCCCCCCCCCCCCCCCC(=O)OC(CC(=O)O)C[N+](C)(C)C (stereo not given)	2.5e+06 cps
CN/C(=C\[N+](=O)[O-])NCCSCc1ccc(CN(C)C)o1	2.6e+06 cps
C=Cc1c(C)c2cc3[nH]c(cc4nc(cc5nc(cc1[nH]2)C(C)=C5CCC(=O)O)C(CCC(=O)O)=C4C)c(C)c3C=C	2e+06 cps
OCC1NC[C@@H](O)C(O)[C@@H]1O (stereo not given in full)	2.4e+06 cps
COc1ccc(/C=C/C(=O)Nc2ccccc2C(=O)O)cc1OC	1.6e+06 cps (active)
Nc1nc(SCc2ccc([N+](=O)[O-])cc2)c2ncn([C@@H]3O[C@H](CO)[C@H](O)C3O)c2n1 (stereo not given in full)	2.7e+06 cps
CCN1CCc2nc(N)oc2CC1	2.6e+06 cps
NCCCCCCNS(=O)(=O)c1cccc2c(Cl)cccc12	2.8e+06 cps
Fc1ccc(C(OCCCc2cnc[nH]2)c2ccc(F)cc2)cc1	2.6e+06 cps
O=C(O)c1cc([N+](=O)[O-])ccc1NCCCc1ccccc1	2.6e+06 cps
CCSC(=N)N	2.4e+06 cps
NC[C@@H]1O[C@H](C23CC4CC(CC(C4)C2)C3)Cc2c1ccc(O)c2O	3e+06 cps
CN(C)c1nc(N)c(C(=O)N=C(N)N)nc1Cl	2.5e+06 cps
CCOC(=O)C12CC1/C(=N/O)c1ccccc1O2 (stereo not given)	2.4e+06 cps
CN1C2CCC1CC(OC(=O)c1c[nH]c3ccccc13)C2 (stereo not given)	2.3e+06 cps
Oc1cc(O)c2c(c1)O[C@H](c1ccc(O)c(O)c1)[C@@H](O)C2	2.8e+06 cps
N#Cc1cc2nc(O)c(O)nc2cc1[N+](=O)[O-]	2.8e+06 cps
O=C1NC(O)=NC1(c1ccccc1)c1ccccc1	2.6e+06 cps

From PubChem BioAssay AID547 (Emory University Molecular Libraries Screening Center, 2006)
